Screening results as filed in PubChem BioAssay.
A selection: hits, their analogues and other compounds. The true share with any hit is near 9.3%.
ELG1 genotoxic – qHTS screen for small molecules that induce genotoxicity in human embryonic kidney (HEK293T) cells expressing luciferase-tagged ELG1; HEK293T ELG1-luciferase reporter, luminescence, 16 h; Potency, µM (titrated, usually from 46 µM), for inactives: at the highest dose activity change, positive = activation, hits mostly activators; 1.3% of 330,000 active; further: % of control where 0% means no effect; nearly all actives have a fitted effect of over 60% in size
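Genotoxicity was scored as increased ELG1-luciferase reporter signal, measured by ONE-Glo luminescence (30 min, room temperature). Compound or vehicle exposure of the HEK293T reporter cells lasted 16 hr at 37°C.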
NPC1 prom act – qHTS Assay for NPC1 Promoter Activators. Potency, µM (top dose mostly 9.22 µM), for inactives: at the highest dose activation, hits mostly activators. 2.4% of 320,000 active. Huh7 NPC1 promoter luciferase reporter, 24 h. AID 485313, 2010; further: % of control where 0% means no effect; nearly all actives have a fitted effect of over 60% in size
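NPC1 promoter–luciferase Huh7 cells; 24 h compound; luminescence.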
SMN2 splice up – qHTS Assay for Enhancers of SMN2 Splice Variant Expression. HEK293 SMN2-luciferase splicing reporter, luminescence, 30-36 h. Potency, µM (titrated, usually from 46.1 µM), for inactives: at the top dose activity change, positive = activation, actives largely listed as activators. 2.8% of 210,000 active; further: % of control where 0% means no effect; nearly all actives have a fitted effect of over 55% in size
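qHTS luciferase splicing reporter: luminescence rises when SMN2 exon 7 is included in transfected HEK293 cells. Compound exposure lasted 30-36 h at 37C, with 4.5 mM final sodium butyrate as control, followed by a ONE-Glo read.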
FLuc counter – qHTS profiling assay for firefly luciferase inhibitor/activator using purifed enzyme and Km concentrations of substrates (counterscreen for miR-21 project); purified FLuc, Km substrates, luminescence inhibition; Potency, µM (titrated, usually from 57.5 µM), without a hit: at the highest dose activity change, negative = inhibition, usual class: inhibitors; 6.9% of 360,000 active; AID 588342, 2011; Luciferin 4-monooxygenase (Photinus pyralis), P08659;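 further: plate controls were vehicle for no effect and reference inhibitor for full effect; nearly all actives have a fitted effect of over 55% in size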
Target sequence (P08659 whole entry, looked up): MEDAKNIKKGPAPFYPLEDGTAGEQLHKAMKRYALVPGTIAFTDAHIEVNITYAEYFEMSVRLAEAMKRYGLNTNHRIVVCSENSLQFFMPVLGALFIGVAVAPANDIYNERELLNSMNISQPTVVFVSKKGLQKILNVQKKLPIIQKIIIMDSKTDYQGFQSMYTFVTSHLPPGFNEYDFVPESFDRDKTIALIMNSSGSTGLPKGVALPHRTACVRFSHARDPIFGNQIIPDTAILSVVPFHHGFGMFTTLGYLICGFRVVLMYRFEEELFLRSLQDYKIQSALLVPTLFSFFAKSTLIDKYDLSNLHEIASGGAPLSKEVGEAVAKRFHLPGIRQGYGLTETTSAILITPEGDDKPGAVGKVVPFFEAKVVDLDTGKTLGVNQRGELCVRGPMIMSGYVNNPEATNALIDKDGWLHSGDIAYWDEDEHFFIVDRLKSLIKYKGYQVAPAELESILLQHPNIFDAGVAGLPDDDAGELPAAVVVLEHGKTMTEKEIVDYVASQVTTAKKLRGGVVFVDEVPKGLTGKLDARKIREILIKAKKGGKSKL
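Purified P. pyralis luciferase (10nM final) with 10uM D-luciferin and 10uM ATP (Km levels) in 50mM Tris acetate pH 7.5, 10mM Mg acetate, 0.01% Tween-20, 0.05% BSA; qHTS 6-point titration, ~60 µM downward; luminescence read.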
Rab9 promoter act – qHTS Assay for Rab9 Promoter Activators; Huh7 Rab9 promoter-luciferase reporter, luminescence, 24 h; Potency, µM (top dose mostly 9.22 µM), for the others: top-dose activation, negative = inhibition, actives largely listed as activators; 2.8% of 320,000 active; AID 485297, 2010; further: % of control where 0% means no effect; nearly all actives have a fitted effect of over 60% in size
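Luminescence read-out: Huh7 cells stably expressing Rab9-luciferase, treated 24 h with compound at 37 °C, then lysed with luciferase reagent for 10 min at ambient before reading.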
ELG1 DNA repair – qHTS screen for small molecules that inhibit ELG1-dependent DNA repair in human embryonic kidney (HEK293T) cells expressing luciferase-tagged ELG1 | HEK293T ELG1-luciferase reporter, luminescence, 16 h; DNA damage induced by 5-fluorouridine | Potency, µM (titrated, usually from 46.1 µM), without a hit: at the highest dose activity change, negative = inhibition, most hits filed as inhibitors | 2.3% of 330,000 active | AID 504467, 2011; further: on the % scale 0 is the no-effect control and ±100 the full control effect; nearly all actives have a fitted effect of over 55% in size
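Step one: seed 2,000 cells per well. Step two: pin-transfer compound or DMSO alongside 5-fluorouridine. Step three: incubate 16 hr, 37 °C, 5% CO2. Step four: add ONE-Glo, wait 30 min, read luminescence.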
Starred values were filed as active, the others as inactive; [ ] = dose if it differs, or a comment. The call rests on the fitted dose curve; in most records, active means well fitted curve in the direction sought with a large enough effect; inconclusive means small, poorly fitted or top-dose-only effect, or another doubt; inactive means no such curve, though single readings can be large; an effect the other way counts as inactive or inconclusive. Potency means the concentration at half of the fitted maximal effect.

How did CCN(Cc1ccncc1)S(=O)(=O)c1ccc(C(C)=O)cc1 do in these assays?
ELG1 genotoxic: 1.6%; NPC1 prom act: -8.0%; SMN2 splice up: -44.7%; FLuc counter: -1.9%; Rab9 promoter act: -26.3%; ELG1 DNA repair: 6.51µM*

What do the screens show for `COc1cccc(CC(=O)Nc2nc(-c3cc(OC)ccc3OC)cs2)c1`?
ELG1 genotoxic: -4.5%; NPC1 prom act: -6.3%; SMN2 splice up: -19.6%; FLuc counter: -23.9%; Rab9 promoter act: 23.2%; ELG1 DNA repair: -20.0%

How did O=C(/C=C/c1ccc(N2CCCCC2)c([N+](=O)[O-])c1)c1ccc(S(=O)(=O)N2CCCC2)cc1 do in these assays?
ELG1 genotoxic: 17.5%; NPC1 prom act: -7.0%; SMN2 splice up: -53.8%; FLuc counter: -5.4%; Rab9 promoter act: -6.2%; ELG1 DNA repair: inconclusive

What do the screens show for `CS(=O)(=O)N(CC(=O)N1CCN(c2ccccc2F)CC1)c1ccc2c(c1)OCCO2`?
ELG1 genotoxic: -3.2%; NPC1 prom act: -0.3%; SMN2 splice up: -1.9%; FLuc counter: 5.3%; Rab9 promoter act: -10.4%; ELG1 DNA repair: -21.5%

Results for Clc1ccc(Cc2noc(-c3cccs3)n2)cc1 ?
ELG1 genotoxic: 6.51µM*; NPC1 prom act: inconclusive; SMN2 splice up: 0.1%; FLuc counter: 13.5µM*; Rab9 promoter act: 21.5%; ELG1 DNA repair: inconclusive

What do the screens show for `Cc1cnc(NC(=O)C2CCC(C(C)(C)C)CC2)s1` (centres undefined)?
ELG1 genotoxic: 12.3%; NPC1 prom act: 28.1%; FLuc counter: 19µM*; Rab9 promoter act: inconclusive; ELG1 DNA repair: inconclusive

How did CCCOC(=O)c1cccc(NC(=O)CSc2nnc3cc(C)c4ccccc4n23)c1 do in these assays?
FLuc counter: -5.8%

What do the screens show for `CCOc1ccc(C(=O)CSCCC(=O)O)cc1`?
ELG1 genotoxic: 16.4%; NPC1 prom act: -3.7%; SMN2 splice up: 1.1%; FLuc counter: 6.01µM*; Rab9 promoter act: -2.7%; ELG1 DNA repair: inconclusive

What do the screens show for `Cc1ccc(C)c(C(=O)CC2(O)C(=O)N(C)c3ccccc32)c1` (centres undefined)?
ELG1 genotoxic: -0.5%; NPC1 prom act: 0.0%; SMN2 splice up: 0.2%; FLuc counter: 0.5%; Rab9 promoter act: -0.2%; ELG1 DNA repair: -1.6%

What do the screens show for `Cc1ccccc1Nc1c(-c2ccc(N3CCOCC3)cc2)nc2ccc(Br)cn12`?
SMN2 splice up: -8.4%; FLuc counter: 3.38µM*

Results for O=C(N/N=C/c1ccccn1)c1cc(-c2ccc(Br)cc2)nc2ccccc12 ?
ELG1 genotoxic: inconclusive; NPC1 prom act: -4.0%; FLuc counter: 5.36µM*; Rab9 promoter act: -2.6%; ELG1 DNA repair: inconclusive

How did CCc1nc2nc(C)c(NS(=O)(=O)c3cccs3)c(=O)n2[nH]1 do in these assays?
ELG1 genotoxic: -5.8%; NPC1 prom act: 0.8%; FLuc counter: -1.6%; Rab9 promoter act: -3.2%; ELG1 DNA repair: -0.8%

How did c1ccc(SCc2nc3ccccc3[nH]2)cc1 do in these assays?
ELG1 genotoxic: inconclusive; NPC1 prom act: 2.51µM*; SMN2 splice up: inconclusive; FLuc counter: 12µM*; Rab9 promoter act: 2.24µM*; ELG1 DNA repair: inconclusive

What do the screens show for `Cc1ccc(-c2cc(C(=O)NCC3CCCO3)c3ccccc3n2)cc1C` (centres undefined)?
ELG1 genotoxic: -5.7%; NPC1 prom act: 5.9%; SMN2 splice up: 15.6%; FLuc counter: 6.75µM*; Rab9 promoter act: 2.7%; ELG1 DNA repair: inconclusive

What do the screens show for `COc1ccc(CN(C(=O)c2ccco2)c2ccc(Br)cc2)cc1OC`?
ELG1 genotoxic: -2.2%; NPC1 prom act: 0.9%; SMN2 splice up: -20.5%; FLuc counter: 1.0%; Rab9 promoter act: -4.6%; ELG1 DNA repair: inconclusive

Results for CSc1nsc(/C=C/Nc2ccc(C(=O)O)cc2)c1C#N ?
ELG1 genotoxic: -7.1%; NPC1 prom act: -4.0%; SMN2 splice up: 3.2%; FLuc counter: 12µM*; Rab9 promoter act: 14.3%; ELG1 DNA repair: 1.8%

How did Cc1nc2ccccn2c1C(=O)/C=C/c1cccc([N+](=O)[O-])c1 do in these assays?
ELG1 genotoxic: -27.1%; NPC1 prom act: -28.1%; SMN2 splice up: -69.1%; FLuc counter: -4.8%; Rab9 promoter act: -43.1%; ELG1 DNA repair: inconclusive

What do the screens show for `O=C(NCCCl)Nc1ccccc1OCCOc1ccccc1NC(=O)NCCCl`?
ELG1 genotoxic: -2.7%; NPC1 prom act: -3.5%; FLuc counter: -0.2%; Rab9 promoter act: -0.2%; ELG1 DNA repair: -9.9%

How did CCCOc1ccc(-c2nnc(-c3ccco3)o2)cc1 do in these assays?
ELG1 genotoxic: inconclusive; NPC1 prom act: 0.501µM*; SMN2 splice up: inconclusive; FLuc counter: 0.757µM*; Rab9 promoter act: 0.447µM*; ELG1 DNA repair: inconclusive

How did Clc1ccc(OCc2cnc(Cl)s2)cc1 do in these assays?
ELG1 genotoxic: 7.8%; NPC1 prom act: -1.8%; SMN2 splice up: -4.2%; FLuc counter: 15.1µM*; Rab9 promoter act: 10.8%; ELG1 DNA repair: 10.2%

How did O=C(c1ccc(S(=O)(=O)Cc2ccccc2Cl)c([N+](=O)[O-])c1)N1CCOCC1 do in these assays?
ELG1 genotoxic: -9.2%; NPC1 prom act: -7.4%; FLuc counter: 0.0%; Rab9 promoter act: -0.8%; ELG1 DNA repair: -3.1%

How did c1cncc(CSc2nnc3ccc(-c4cccs4)nn23)c1 do in these assays?
ELG1 genotoxic: -11.7%; NPC1 prom act: -3.9%; SMN2 splice up: -34.1%; FLuc counter: -7.9%; Rab9 promoter act: -2.2%; ELG1 DNA repair: inconclusive

What do the screens show for `O=C(c1ccc([N+](=O)[O-])cc1)N(Cc1cccs1)C1CCS(=O)(=O)C1` (centres undefined)?
ELG1 genotoxic: 0.2%; NPC1 prom act: -8.6%; FLuc counter: -0.6%; Rab9 promoter act: -4.4%; ELG1 DNA repair: 11.2%

What do the screens show for `COc1ccc(NC(=O)CN2C(=O)CC(c3ccc(C)c(C)c3)=Nc3ccccc32)cc1OC`?
FLuc counter: 13.5µM*

How did CCN1C(=O)CC(N2CCN(c3ccc(Cl)cc3)CC2)C1=O (centres undefined) do in these assays?
ELG1 genotoxic: -7.2%; NPC1 prom act: -6.0%; SMN2 splice up: -9.2%; FLuc counter: 2.6%; Rab9 promoter act: 1.6%; ELG1 DNA repair: -24.9%
